Assay results reported in the supplement of paper PMC9023506.
Structures can show the parent of a compound that is named as a salt.

These molecules were tested on Danio rerio larvae (5 dpf) (assay: activity during first hour (no stimuli), difference vs DMSO (percentage points (treated minus DMSO)); higher = more of the behaviour than the DMSO vehicle control). Details: 10 µM; exposure time: 3 h pre-incubation + 3 h imaging.
Method: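 5-dpf wild-type zebrafish larvae were imaged in 96-well plates. They were treated with 190 Tocris FDA-approved drugs at 10 µM (1 µl/ml DMSO) for 3 h before and 3 h during imaging at 28.5 °C, 48 larvae per drug. Automated image analysis gave % time moving and optomotor responses. Values are drug group mean minus DMSO vehicle mean (n=844), in percentage points, for 10 behaviours.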

Structure (SMILES) | activity during first hour
O=c1[nH]c2ccccc2n1C1CCN(CCCC(c2ccc(F)cc2)c2ccc(F)cc2)CC1 [Pimozide] | -12.5
C=C1C[C@@H]2[C@H](CC[C@]3(C)C(=O)CC[C@@H]23)[C@@]2(C)C=CC(=O)C=C12 [Exemestane] | -19.6
CC(C)C[C@H]1C(=O)N2CCC[C@H]2[C@]2(O)O[C@](NC(=O)[C@@H]3C=C4c5cccc6[nH]c(Br)c(c56)C[C@H]4N(C)C3)(C(C)C)C(=O)N12 [Bromocriptine mesylate] | 15.2
CN1C[C@H](C(=O)N[C@]2(C)O[C@@]3(O)[C@@H]4CCCN4C(=O)[C@H](Cc4ccccc4)N3C2=O)C[C@@H]2c3cccc4[nH]cc(c34)C[C@H]21 [Dihydroergotamine mesylate] | 4.7
N[C@@H]1C[C@H]1c1ccccc1 [Tranylcypromine hydrochloride] | -14.1
CC(O)(CS(=O)(=O)c1ccc(F)cc1)C(=O)Nc1ccc(C#N)c(C(F)(F)F)c1 (configuration not stated) [Bicalutamide] | 4.47
COc1cc2c(cc1OC)C1CC(=O)C(CC(C)C)CN1CC2 (configuration not stated) [Tetrabenazine] | 3.91
Cc1cccc([C@H](C)c2c[nH]cn2)c1C [Dexmedetomidine hydrochloride] | -27.8
C=CCN1C[C@H](C(=O)N(CCCN(C)C)C(=O)NCC)C[C@@H]2c3cccc4[nH]cc(c34)C[C@H]21 [Cabergoline] | -9.57
CCN(C)C(=O)Oc1cccc([C@H](C)N(C)C)c1 [Rivastigmine tartrate] | 6.97
COc1ccc(C(CN(C)C)C2(O)CCCCC2)cc1 (configuration not stated) [Venlafaxine hydrochloride] | -22.5
CC[C@@H](C(N)=O)N1CCCC1=O [Levetiracetam] | 7.99
